Pf gamet viab = P. falciparum stage V gametocyte viability inhibition; P. falciparum stage V gametocytes, ATP luminescence, 24 h; inhibition, % at 10.9 µM; 150,000 tested, 0.065% active; AID 743093;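 active = inhibition above the mean plus 3 SD of compounds within the control limits, set per campaign, cut at about 38% in these data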;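 also: 0% = DMSO wells and 100% = medium only without gametocytes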
EP2 mod = modulates human prostaglandin E2 receptor EP2 signaling | EP2-expressing cells, cAMP HTRF FRET, PGE2 co-stimulation | induction, % at 25 µM | 260,000 tested, 0.83% active | P43116;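 active = compounds whose cAMP rise, as percent of the full-agonist control response, exceeds 60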;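 also: rat C6 glioma line stably carrying human EP2 under a CMV promoter; the protocol text gives 20 µM as final concentration; 100% = response of wells given 1 µM PGE2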
EP2 antag = inhibitors of human EP2 prostaglandin E2 receptor; P43116; C6 glioma cells expressing human EP2, cAMP TR-FRET; cells stimulated with saturating PGE2; inhibition, % at 25 µM; 260,000 tested, 0.52% active;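 active = percent inhibition above 40 after rounding to a whole number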;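 also: rat C6 glioma host cells with rolipram phosphodiesterase inhibitor present; the protocol text gives 20 µM as final concentration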
HSV replic up = HSV replication enhancement | HSV replication augmentation in cells, fold increase | maximum fold increase | 220,000 tested, 0.005% active; in the data active = maximum fold increase above about 1.5; tested in PC3 cells
Furin inh = human furin inhibition; P09958; purified furin, fluorogenic substrate cleavage; inhibition, % at 20 µM or 30 µM; 220,000 tested, 0.061% active; AID 463115; in the data active = inhibition above about 25%
Target sequence (P09958 108-714 limits assumed): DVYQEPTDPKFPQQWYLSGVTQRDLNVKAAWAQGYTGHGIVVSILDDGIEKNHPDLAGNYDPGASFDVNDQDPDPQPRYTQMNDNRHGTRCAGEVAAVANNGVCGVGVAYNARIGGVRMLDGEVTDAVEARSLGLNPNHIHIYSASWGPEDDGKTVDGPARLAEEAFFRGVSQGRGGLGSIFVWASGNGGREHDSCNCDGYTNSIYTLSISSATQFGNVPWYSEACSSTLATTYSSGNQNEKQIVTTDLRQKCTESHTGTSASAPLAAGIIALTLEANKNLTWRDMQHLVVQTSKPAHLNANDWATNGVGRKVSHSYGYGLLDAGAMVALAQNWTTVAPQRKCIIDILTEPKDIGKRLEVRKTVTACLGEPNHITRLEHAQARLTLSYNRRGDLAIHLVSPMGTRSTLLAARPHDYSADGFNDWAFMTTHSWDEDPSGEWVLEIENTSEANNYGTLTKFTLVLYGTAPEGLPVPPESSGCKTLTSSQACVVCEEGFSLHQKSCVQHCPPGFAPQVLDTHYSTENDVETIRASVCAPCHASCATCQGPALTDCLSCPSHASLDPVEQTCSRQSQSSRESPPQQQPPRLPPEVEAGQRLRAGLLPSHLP
* marks the source's active call; other numbers are inactive results; i = inactive; ? = inconclusive; nt = no result shown. In the library only some 1.4% were active in any assay of this set; here they are far more common.

SMILES | Pf gamet viab | EP2 mod | EP2 antag | HSV replic up | Furin inh
CCOc1ccc(/C(O)=C2\C(=O)C(=O)N(c3cc(C)on3)C2c2ccccc2OC)cc1 (centres undefined) | nt | 32 | 40* | i | -18
C[C@]12CCC(=O)C=C1CC[C@@H]1[C@@H]2C(=O)C[C@@]2(C)[C@H]1CC[C@]2(O)C(=O)CO | nt | 2 | 12 | i | -10
COc1ccc(-n2c(Cc3cccn3C)nnc2SCC(=O)Nc2cccc(Cl)c2)cc1 | nt | 13 | 9 | i | -12
O=C(Nn1c(C2CCCCC2)nc2ccccc2c1=O)c1ccc([N+](=O)[O-])cc1 | 42* | 15 | 6 | i | -12
CCn1c(/N=C/c2ccccc2O)nc2ccccc21 | -2 | nt | nt | nt | nt
O=C(Nc1ccc(F)cc1)c1nn(-c2ccccc2)c(=O)cc1Cl | 17 | -50 | 9 | i | -8
Oc1ccc(Cn2c(-c3ccc(O)cc3)nc3ccccc32)cc1 | nt | 21 | 47* | nt | nt
Clc1ccc(-c2cc3ccccc3nc2N2CCOCC2)cc1 | -8 | 54 | 7 | i | -19
O=C1ON=C(c2ccc(Cl)cc2)/C1=C/c1ccc(O)cc1 | 13 | -65 | 53* | i | -19
c1ccc2cc(-c3cc(-c4cc(-c5ccc6ccccc6c5)on4)no3)ccc2c1 | nt | -28 | 45* | nt | nt
CCn1c(=O)c(C(=O)NCCc2ccccc2)c(O)c2ccccc21 | nt | 61* | 3 | i | -22
CN(C)CCCN1C(=O)C(O)=C(C(=O)c2cc3ccccc3o2)C1c1ccccc1 (centres undefined) | 7 | 62* | nt | nt | 1
C=CCNc1nc(N2CCOCC2)nc(N2CCOCC2)n1 | nt | 10 | 6 | i | -15
CC(C)(C)n1nnnc1C(c1cccnc1)N(CCc1ccccc1)Cc1cccs1 (centres undefined) | nt | 63* | 8 | nt | nt
CC1(C)CC(=O)C(/C=N/c2ccccn2)=C(O)C1 | nt | 16 | 9 | i | 51*
C/C(=N/O)c1cc(C(C)(C)C)c(O)c(C(C)(C)C)c1 | nt | 37 | 4 | i | -18
Cc1[nH]c2ccccc2c1-c1csc(N)n1 | 8 | -106 | 8 | nt | nt
CC1(C)NC(=O)N(Cc2cc(=O)n3ccsc3n2)C1=O | -9 | 10 | 8 | i | -19
COc1ccc(C2=NN(CC(=O)Nc3ccccc3C)C(=O)CC2)cc1 | 1 | -37 | 4 | i | -12
COCCn1c(=NC(=O)C2COc3ccccc3O2)sc2cc(S(N)(=O)=O)ccc21 (centres undefined) | -3 | -51 | 58* | i | -18
Cc1cccc2cc(C(c3nnnn3Cc3ccccc3)N3CCCCC3)c(=O)[nH]c12 (centres undefined) | nt | 68* | 13 | nt | nt
C[C@@H]1CC[C@H]2[C@H](C)[C@@H]3[C@@H](C[C@H]4[C@H]5CC=C6C[C@@H](O)CC[C@]6(C)[C@@H]5C[C@@H](O)[C@]34C)N2C1 | nt | -9 | 62* | nt | nt
O=C(Nc1ccc(Cl)c(C(F)(F)F)c1)NC1CC2CCCC(C1)N2Cc1ccccc1 (centres undefined) | nt | -123 | 51* | i | -28
O=C1c2ccccc2-n2c1nc1ccccc1c2=O | nt | -25 | 54* | i | -17
O=C(O)c1c(Cl)c(Cl)c(Cl)c(Cl)c1C(=O)Nc1ccc2cn[nH]c2c1 | nt | -4 | 58* | nt | nt
SMILES | Pf gamet viab | EP2 mod | EP2 antag | HSV replic up | Furin inh
CC(C)(C)c1cc(CN2CCCCC2)cc(C(C)(C)C)c1O | nt | 23 | 6 | i | -8
O=C(COc1ccc(Cl)cc1Cl)NN=C1c2ccccc2-c2ccccc21 | 19 | 6 | 4 | i | -15
COc1ccc(CCNC(=O)c2ccc(-c3ccccc3Cl)o2)cc1OC | nt | -87 | 62* | nt | nt
Cc1ccc(N=Nc2ccc(O)c3ncccc23)cc1 | 15 | -11 | 5 | i | 5
Cc1cccc(/N=C/c2c(O)cc(C)oc2=O)n1 | nt | -2 | 15 | ? | -1
O=c1[nH]c2ccc([N+](=O)[O-])cc2nc1/C=C(\O)c1ccccc1 | -8 | 10 | 5 | 1.6* | -12
Cc1cc(O)c(C=O)c2c1C(=O)Oc1c(CO)c(O)c3c(c1O2)C(O)OC3=O (centres undefined) | nt | -9 | 11 | i | -17
CC(=O)CSc1ncnc2c1oc1ccccc12 | nt | 62* | 16 | i | -2
CC(C)(C)c1c2c(c(C(C)(C)C)c3c1OCN(Cc1ccccc1)C3)OCN(Cc1ccccc1)C2 | nt | -32 | 80* | nt | nt
CC(C)CCOP(=O)(c1ccc(N(C)C)cc1)C(O)c1ccccn1 (centres undefined) | 6 | 6 | 5 | i | -2
CCOC(=O)c1c(CSC(=N)N)n(-c2ccc(C)cc2)c2cc(Br)c(OC(C)=O)cc12 | 3 | -43 | 127* | i | 5
CCCCc1ccc(Nc2nc(CCC)cc(=O)[nH]2)cc1 | 15 | 61* | 11 | i | -16
O=C(NC1CCCCC1)C(c1ccco1)N(Cc1cccs1)C(=O)Cn1nnc2ccccc21 (centres undefined) | -7 | 61* | 10 | nt | -27
CCOc1ccccc1NC(=O)CSc1ncnc2c1oc1ccccc12 | nt | 34 | 10 | i | -27
Cc1cc2cc3c(cc2nc1SCC(=O)Nc1ccccc1F)OCO3 | nt | 11 | 15 | nt | nt
CCN(Cc1ccccc1)c1ccc(/C=N/N=C(N)N)cc1 | -32 | -82 | 12 | i | -25
CCOC(=O)CSc1nc2cc3c(cc2cc1C#N)OCO3 | nt | -26 | 15 | i | -4
CCc1ccc(-c2cc(C(=O)Nn3cnnc3)c3ccccc3n2)cc1 | 39* | 17 | 14 | i | -17
Cn1ncc(Br)c1C(=O)Nc1ccc(F)cc1F | nt | -9 | 10 | i | -15
CCC/C=N/NC(=O)c1cc(Br)ccc1O | 5 | -7 | 9 | i | -11
Cc1cc(NC(=O)CSc2nc3ccccc3n2CCC#N)no1 | -22 | -21 | 21 | i | -26
Cc1ccc(CN2CCN(Cc3ccc(C)o3)[C@@H](C)C2)o1 | nt | 12 | 43* | nt | nt
Cc1ccc(-c2cc(C(=O)Nc3cc(C)on3)c3ccccc3n2)cc1 | 20 | 14 | 15 | i | -15
C=CCCN(C(C(=O)OC)C(C)C)S(=O)(=O)c1ccccc1Br (centres undefined) | nt | 44 | 5 | i | -28
CC(C)(C)c1ccc(CN2CCN([C@H](c3ccccc3)c3ccc(Cl)cc3)CC2)cc1 | nt | 15 | 45* | nt | nt
SMILES | Pf gamet viab | EP2 mod | EP2 antag | HSV replic up | Furin inh
CCN1C(=O)c2cccc3c(S(=O)(=O)NCCc4ccccc4)ccc1c23 | nt | -101 | 9 | nt | nt
CCCCN(C(=O)c1cccc2c(=O)c(C)c(-c3ccccc3)oc12)c1ccccc1 | -16 | 64* | -1 | i | -12
C[C@]12CC[C@H](O)C[C@@H]1CC[C@H]1[C@H]2CC[C@]2(C)[C@@H]1CC[C@H]2c1cc(C(F)(F)F)n[nH]1 | nt | -19 | 55* | nt | nt
CCc1ccc2nc3c(c(C(=O)O)c2c1)CCC3 | 15 | 21 | 1 | i | -15
O=C(c1ccco1)N(Cc1ccc([N+](=O)[O-])cc1)c1ccc(Br)cc1 | nt | 48 | 6 | i | -11
Cn1c(=O)n(Cc2ccccc2Cl)c2ccccc21 | -1 | 61* | 10 | i | -30
CCCCCc1nnc(NC(=O)C2CCCO2)s1 (centres undefined) | nt | 12 | 6 | i | 34*
O=C(N/N=C1\CCCc2ccccc21)C(O)c1ccccc1 (centres undefined) | nt | 11 | 23 | i | -21
COc1ccc(C2=NOC(C(=O)N(C)Cc3ccccc3)C2)cc1 (centres undefined) | nt | -20 | 5 | i | -16
CCCC(=O)N1CCCC(c2nc3c(nnn3Cc3cc(C)ccc3C)c(=O)[nH]2)C1 (centres undefined) | nt | 64* | 15 | nt | nt
COCCNC(=O)Cc1ccc(Br)cc1 | nt | 14 | 15 | i | -17

High-throughput results (PubChem)
